The list is not random: actives were taken first. Their share in the collection is about 1.5%.
V-ATPase pH = yeast V-ATPase proton transport regulation by pHLuorin | 0.37% of 350,000 active | response, % at 10 µM | S. cerevisiae, pHLuorin cytosolic pH fluorescence | AID 504577; in the data active = response mostly above about 7.3%, no sharp cut-off; inactive = mostly below about 5.4%; also: actives read high
CRFR2-BP ag = agonists of human CRF-binding protein/CRF-R2 receptor complex | 0.46% of 350,000 active | activation, % at 13.2 µM | AID 588473 | HEK293 CRF-R2/CRF-BP, calcium dye fluorescence (FLIPR); percent of saturating CRF peptide response;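 active = activation of at least 50%, plus an integration ratio under a set limit after plate pattern correction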;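 also: plate controls were neutral control wells without compound for no effect and CRF at EC100 for full effect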
NTR1 ag = activates human neurotensin receptor 1 | P30989 | NTR1-U2OS beta-arrestin-GFP spot imaging, agonist mode | activation, % at 20 µM | 0.17% of 330,000 active | AID 493036;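 active = activation at or above 40% of the spot to cytoplasm intensity ratio, with at least 20 cells analyzed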;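 also: 0% = DMSO without peptide and 100% = 100 nM NTR1 peptide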
Target sequence (P30989 whole entry, looked up): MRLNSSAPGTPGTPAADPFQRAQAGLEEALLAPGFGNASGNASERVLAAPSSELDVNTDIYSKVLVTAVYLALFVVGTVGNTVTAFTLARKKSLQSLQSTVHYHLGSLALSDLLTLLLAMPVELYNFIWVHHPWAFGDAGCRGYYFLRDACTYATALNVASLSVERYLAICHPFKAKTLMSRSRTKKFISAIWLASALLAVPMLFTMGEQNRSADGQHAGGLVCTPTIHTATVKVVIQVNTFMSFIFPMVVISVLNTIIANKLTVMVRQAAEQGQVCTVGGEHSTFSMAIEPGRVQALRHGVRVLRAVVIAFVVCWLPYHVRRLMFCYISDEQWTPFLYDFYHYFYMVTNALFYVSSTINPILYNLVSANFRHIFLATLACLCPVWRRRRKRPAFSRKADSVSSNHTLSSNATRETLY
CRFR2-BP antag = CRF-BP/CRF-R2 complex antagonism; HEK293 CRF-R2/CRF-BP, CRF-induced calcium fluorescence; inhibition, % at 11.8 µM; 0.59% of 350,000 active; AID 588475;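 active = inhibition of the ligand-induced calcium signal above about 50% at the single tested concentration, limit read from the data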
V-ATPase pH SP = modulates yeast V-ATPase proton transport. S. cerevisiae pHLuorin cytosolic pH. 2% of 980 active. response, % at 10 µM. shares compounds with V-ATPase pH. AID 602197; in the data active = response above about 24%;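 also: plate controls were vehicle wells for no effect and positive control wells for full effect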
Numbers without * were called inactive; . = not tested or not shown.

SMILES | V-ATPase pH | CRFR2-BP ag | NTR1 ag | CRFR2-BP antag | V-ATPase pH SP
COc1ccc(S(=O)(=O)NCC2CCCO2)cc1NC(=O)c1ccccc1 (stereo unspecified) | 7.5* | 0 | 0 | 7 | -1
CC(=O)N1N=C(c2ccccc2)OC1(C)CC(=O)Nc1ccccc1 (stereo unspecified) | 8.3* | 0 | 2 | -3 | 0
CCCc1nnc(NC(=O)CCC(=O)N2CCN(Cc3cc(Cl)ccc3OC)CC2)s1 | 6 | -2 | 3 | 1 | .
COC(=O)CCCC(=O)NCC1(N(C)Cc2ccccc2)Cc2ccccc2C1 | -1 | -1 | 0 | 5 | .
c1ccc(COCCCn2cc(-c3ccccc3)nn2)cc1 | 10* | 0 | 4 | -8 | -2
CC(C)CNC(C(=O)Nc1ccc([N+](=O)[O-])cc1Br)c1ccccc1 (stereo unspecified) | 11* | 2 | 5 | -17 | 2
COCc1nc2sc(C)c(C)c2c(=O)[nH]1 | 12* | 0 | 0 | 0 | 1
Cc1ccccc1C(=O)N1c2ccccc2OCC1C(C)(C)C (stereo unspecified) | -3 | 2 | 4 | -59 | .
c1cnc(N2CCSCC2)nc1 | 10* | 2 | -2 | -2 | -1
CCCOC(=O)c1ccc(-c2ccc(C=O)o2)cc1 | 8.2* | -2 | 3 | 0 | 5
CCCn1c(=O)c2sccc2n2c(CCCC(=O)NC3CCN(Cc4ccccc4)CC3)nnc12 | 10* | 0 | 1 | -5 | -1
Cc1ccc(S(=O)(=O)NC(C(=O)Oc2ccc3ccc(=O)oc3c2)c2ccccc2)cc1 (stereo unspecified) | -1 | -1 | 0 | -7 | .
CC(=O)Nc1cccc(NC(=O)CSc2nc3c(=O)n(C)c(=O)n(C)c3n2C)c1 | 8 | 0 | 0 | 3 | .
c1ccc(CSC2=NCCCN2)cc1 | 2 | -1 | 3 | 19 | 0
COc1cc(CNCc2ccc(OC)c(OC)c2OC)cc(OC)c1 | 12* | -1 | 0 | -8 | -5
CC(=O)N1CCN(c2ncnc3ccccc23)CC1 | -3 | 2 | 0 | -9 | .
CCOC(=O)Cn1cc(-c2ccccc2)nn1 | -2 | 0 | 0 | -1 | .
C[C@@H]1CN([C@@H](C)CO)S(=O)(=O)c2ccc(Br)cc2O[C@H]1CN(C)C(=O)c1ccccc1 | 69* | -1 | . | -2 | 1
OC(CCN1CC2CCC(CC2)C1)(Cc1ccccc1)c1ccco1 (stereo unspecified) | -2 | -3 | . | 16 | .
Clc1ccccc1CSC1=NCCN1 | 1 | -1 | 0 | 3 | .
CC1(C)CC(NCCN2CCN(C3=CC(=C(C#N)C#N)CC(C)(C)C3)CC2)=CC(=C(C#N)C#N)C1 | 6 | -1 | 1 | -5 | .
CCOc1ccccc1N(CC(=O)Nc1cccnc1)S(=O)(=O)c1ccc(C)cc1 | 9.9* | 0 | 0 | -5 | 6
O=C(Oc1coc(CSc2nnc(NC(=O)c3cccs3)s2)cc1=O)c1ccccc1 | 9.3* | -12 | 1 | 22 | -3
COc1cc(/C=C/C(=O)c2cccc([N+](=O)[O-])c2)cc(OC)c1OC | 11 | 0 | 18 | -2 | .
O=C(Oc1ccccc1Cl)c1ccccc1 | 13* | -2 | . | 24 | 4
SMILES | V-ATPase pH | CRFR2-BP ag | NTR1 ag | CRFR2-BP antag | V-ATPase pH SP
Cc1cccc2nc(-c3cccnc3)c(Nc3ccccc3)n12 | 1 | -1 | 0 | -9 | .
COc1cc(C(=O)OCC(=O)Nc2ccc(C)cc2)cc(OC)c1OC | -1 | 0 | -2 | -9 | .
O=C(NC1CCCCC1)c1c(O)nc2sccn2c1=O | 12* | 0 | 1 | 6 | 28*
CC1CCCCC1NC(=O)CSc1nnc(COc2ccc(Cl)cc2)o1 (stereo unspecified) | 0 | -1 | 1 | -8 | .
O=C(NC1=NCCS1)c1cccc(F)c1 | -2 | -1 | 0 | -8 | -2
Cc1ccc(OCc2cc(C(=O)NCC(C)(C)N3CCOCC3)no2)cc1C | 8.2* | 1 | 2 | 5 | -7
CCc1ccc(NC(=O)c2cc(C)on2)cc1 | -4 | -1 | -1 | -21 | .
Cc1cc(C(=O)CN2C(=O)NC3(CCCC3)C2=O)c(C)n1-c1ccc2c(c1)OCO2 | -1 | 1 | -1 | 35 | .
Cc1ccc(CN2CCNC(=O)C2CC(=O)N(C)CCc2ccccc2)cc1 (stereo unspecified) | 11* | -1 | 0 | -14 | 1
O=C(CCNC(=O)c1ccccc1)NNC(=O)COc1ccccc1Cl | 8.2* | -1 | 3 | -4 | 0
COCCNC(=O)CC(=O)N/N=C/c1ccc(C(=O)OC)cc1 | 0 | 3 | 1 | 0 | .
CN(C)CCCN1C(=O)C(O)=C(C(=O)c2cc3ccccc3o2)C1c1ccccc1 (stereo unspecified) | -6 | 5 | 0 | -10 | .
Cc1cc(NC(=O)c2cc(-c3ccc(Br)cc3)on2)no1 | 10* | 1 | 1 | -9 | 3
CCCCn1cnc2c(SCc3ccccc3F)nc(N)nc21 | 3 | -9 | . | 0 | .
COCCN1CCN(C(=O)C2CCC(=O)N(CCc3cccc(F)c3)C2)CC1 (stereo unspecified) | 7.4* | 0 | 0 | -8 | -7
CC(C)(O)[C@@H]1CC[C@@](C)(C2CC[C@]3(C)C2[C@H](O)CC2[C@@]4(C)CC[C@H](O)C(C)(C)C4[C@@H](O[C@H]4O[C@@H](CO)[C@H](O)[C@@H](O)[C@@H]4O[C@@H]4O[C@H](CO)[C@@H](O)[C@H](O)[C@H]4O)C[C@]23C)O1 (stereo in doubt) | 3 | 0 | -1 | -1 | .
COc1ccc(NC2CCCN(C(=O)c3csc(C(C)C)n3)C2)cc1OC (stereo unspecified) | 0 | 0 | 0 | 0 | .
CSc1nccc(N2CCN(c3ccc(F)cc3)CC2)n1 | 11* | 0 | 1 | -11 | -1
COc1cc2cc(C)c(SCC(=O)N3CCN(C(=O)c4ccco4)CC3)nc2cc1OC | -2 | -1 | 2 | -1 | .
CC1CCCC(NC(=S)Nc2cccc(S(=O)(=O)N(C)C)c2)C1C (stereo unspecified) | 8.2* | -1 | 0 | 3 | 5
CC(Sc1ccc(Cl)cc1)C(=O)NNC(=O)c1ccco1 (stereo unspecified) | -3 | -1 | 1 | 13 | .
CCC(CC)N1CCN(C(=O)c2cc(OC)c(OC)c(OC)c2)CC1 | 8 | -1 | 1 | 5 | .
O=c1[nH]c(-c2ccccc2)nn1-c1ccc(Br)cc1Br | 2 | 2 | 0 | -13 | .
CCOc1ccc(CCNC(=O)CSc2cc(=O)n(CC)c3ccccc23)cc1OCC | 14* | 2 | 4 | -12 | -3
COC(=O)COc1ccc(-c2ccc(F)cc2)cc1C=O | 6.2* | 1 | 10 | 3 | 20
Cc1ccc(NC(=O)c2cc(C)on2)cc1 | 6.9* | -2 | 0 | 7 | 2
CCOc1ccc(CCNC(=O)Cn2ncn3nc(-c4ccc(OC)cc4)cc3c2=O)cc1OCC | -2 | -1 | 1 | 38 | .
CCCCn1c(=O)c(C(=O)OCC)c(O)c2ccccc21 | 9.8* | -1 | -2 | 2 | 3
CCCCNC(=NCc1cccc(C(F)(F)F)c1)Nc1ccccc1 | 0 | 2 | 1 | 6 | .
CCOC(=O)N1CCC(N(CCN(C)C)C(=S)Nc2ccc(Oc3ccccc3)cc2)CC1 | 4 | -1 | 6 | 9 | .

Assay outcomes (PubChem)
